PMC4336329 (PLoS ONE, 2015)
The campaign covered roughly 310,000 compounds. About 14,000 (4.5%) showed an effect of 50% or more. The effect is printed as a negative number. This excerpt belongs to a sample that is enriched for strong results.

The molecules below were run against human ether-à-go-go-related gene (hERG) potassium channel (human, UniProt Q12809) (assay: primary screen, population patch clamp on CHO cells stably expressing hERG; higher = less effect of the substance).
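Further: peak tail current of the secondary pulse compared with the same well before compound.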

Sequence of human ether-à-go-go-related gene (hERG) potassium channel (Q12809 whole entry, looked up): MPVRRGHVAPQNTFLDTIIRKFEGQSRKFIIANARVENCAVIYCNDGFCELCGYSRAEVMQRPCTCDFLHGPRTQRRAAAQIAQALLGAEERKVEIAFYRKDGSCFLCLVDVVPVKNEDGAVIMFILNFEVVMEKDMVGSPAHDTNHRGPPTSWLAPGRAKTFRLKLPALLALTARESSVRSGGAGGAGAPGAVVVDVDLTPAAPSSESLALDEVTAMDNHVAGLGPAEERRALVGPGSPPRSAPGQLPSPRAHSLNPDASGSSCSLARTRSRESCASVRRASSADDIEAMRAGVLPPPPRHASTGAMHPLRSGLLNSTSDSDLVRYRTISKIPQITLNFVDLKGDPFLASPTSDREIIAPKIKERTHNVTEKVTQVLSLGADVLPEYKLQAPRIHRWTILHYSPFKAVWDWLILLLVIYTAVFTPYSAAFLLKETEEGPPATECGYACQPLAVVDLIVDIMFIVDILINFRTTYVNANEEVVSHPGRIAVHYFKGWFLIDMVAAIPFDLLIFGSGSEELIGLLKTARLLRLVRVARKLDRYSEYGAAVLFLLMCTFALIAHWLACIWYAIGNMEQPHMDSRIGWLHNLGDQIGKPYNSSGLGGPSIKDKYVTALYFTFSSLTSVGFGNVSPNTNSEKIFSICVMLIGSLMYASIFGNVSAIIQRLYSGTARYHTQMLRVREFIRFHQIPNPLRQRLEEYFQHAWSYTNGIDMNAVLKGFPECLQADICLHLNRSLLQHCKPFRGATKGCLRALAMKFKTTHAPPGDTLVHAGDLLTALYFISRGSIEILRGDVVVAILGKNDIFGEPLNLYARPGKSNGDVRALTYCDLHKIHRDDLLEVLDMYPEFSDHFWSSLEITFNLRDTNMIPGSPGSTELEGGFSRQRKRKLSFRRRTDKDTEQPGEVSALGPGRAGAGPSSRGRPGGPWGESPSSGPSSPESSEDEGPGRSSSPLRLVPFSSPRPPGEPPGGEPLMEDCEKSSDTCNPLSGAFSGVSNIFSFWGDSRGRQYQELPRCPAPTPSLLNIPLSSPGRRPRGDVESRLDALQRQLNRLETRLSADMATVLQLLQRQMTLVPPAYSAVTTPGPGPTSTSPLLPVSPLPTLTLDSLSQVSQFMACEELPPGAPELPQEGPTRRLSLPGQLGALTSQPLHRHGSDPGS

Row | SMILES | hERG current change (%, negative = inhibition) at 10uM
1 | O=C(N/N=C/c1ccncc1)c1ccc(OCc2ccccc2)cc1 | -0.12%
2 | CCCn1c2ccccc2c2cnn(CC(=O)OC)c(=O)c21 | -0.361%
3 | COc1cccc(NC(=O)C(=O)NCC(c2ccco2)N2CCc3ccccc3C2)c1 (stereo not drawn) | -9.29%
4 | CC(C)N(Cc1cn[nH]c1-c1ccc(-c2ccccc2)cc1)Cc1nccn1C | -71.9%
5 | COc1ccc(CN2CCCC(C(=O)c3sccc3C)C2)cc1O (stereo not drawn) | -71.9%
6 | CSc1ccccc1NS(=O)(=O)c1cccc2nonc12 | 1.51%
7 | Cc1ccc2nc(-c3ccc(N4C(=O)CC(N5CCN(CCO)CC5)C4=O)cc3)sc2c1 (stereo not drawn) | -3.5%
8 | CCN1C(=O)NC(=O)/C(=C\c2ccc(N3CCOCC3)cc2OC)C1=O | 13.7%
9 | CCN(CC)c1ccc(CNc2nc3ccccc3n2C)cc1 | -49.7%
10 | Cc1ccc(CN2CCN(Cc3ccc(OCCO)cc3)CC2CCO)o1 (stereo not drawn) | 1.29%
11 | NC(=S)/N=C/c1c(O)[nH]c(=O)[nH]c1=O | 12.5%
12 | COc1ccc(C2C3=C(CC(C)(C)CC3=O)Oc3ncn(Cc4ccccc4)c(=N)c32)cc1 (stereo not drawn) | -55.5%
13 | CCOC(=O)C1=C(SCC(=O)Nc2ccccc2)NC(=O)C(C#N)C12CCCCC2 (stereo not drawn) | -5.43%
14 | NC(=O)c1ccsc1NC(=O)c1coc2ccccc2c1=O | -2.56%
15 | Cc1ccc(C)c(NS(=O)(=O)c2cc(C(=O)NCc3ccco3)ccc2C)c1 | -52.3%
16 | COc1ccc(CN(CCC(c2ccco2)C(C)C)C(C)=O)cc1OC (stereo not drawn) | 0.825%
17 | O=C(N/N=C/c1cccnc1)c1cc2ccccc2cc1O | 5.26%
18 | CNC(=O)NC(=O)CN1C(=O)NC2(CCOc3ccccc32)C1=O (stereo not drawn) | 18.9%
19 | COc1cccc(C(=O)NC2CC3CCC(C2)N3Cc2ccccc2)c1 (stereo not drawn) | -28.7%
20 | CCOc1ccc(CNS(=O)(=O)c2c(C)nc3scc(C)n3c2=O)cc1OC | 8.99%
21 | COc1ccc(/C=C/C(=O)N2CCC(c3ccccc3)C2)cc1 (stereo not drawn) | -47.4%
22 | CCOC(=O)c1cnc2c(Cl)c(Cl)ccc2c1NCCN1CCOCC1.Cl | 14.3%
23 | O=C(Oc1ccc(-c2nnco2)cc1)N1CCOCC1 | 1.23%

Row | SMILES | hERG current change (%, negative = inhibition) at 10uM
24 | O=C(Cc1cccs1)Nc1ccccc1-c1nc2ccccc2[nH]1 | 19.7%
25 | COc1cc(C(=O)CSc2nncn2C)cc(OC)c1OC | 6.63%
26 | COc1cc(C(=O)NC2CC3CCCC(C2)N3Cc2ccccc2)cc(OC)c1OC (stereo not drawn) | 8.89%
27 | Cc1ccc(Cc2c(C)nc3nc(SCC(=O)NCCCN4CCCC4)nn3c2C)cc1 | -28.4%
28 | CC(=O)Nc1ccc(S(=O)(=O)N2CCN(Cc3ccncc3)CC2)cc1 | -8.67%
29 | CCOC(=O)c1c(NC(=O)COC(=O)Cc2ccccc2[N+](=O)[O-])sc(C(=O)N(C)C)c1C | -68.9%
30 | CN1CCN(C(=O)CSc2ccc(C(F)(F)F)cc2[N+](=O)[O-])CC1 | -10.2%
31 | Cc1cc(C(=O)Nc2ccccc2C)c2ccccc2n1 | 14.1%
32 | Cc1ccc(C(OCC(O)CNCc2ccc(F)cc2)c2ccccc2)cc1.O=C(O)C(=O)O (stereo not drawn) | -75.7%
33 | CC(Sc1nnc(Cc2cccs2)n1C1CCCCC1)C(=O)NCc1ccco1 (stereo not drawn) | -5.59%
34 | Cc1ccccc1S(=O)(=O)Cc1ccc(C(=O)NCCCN(C)Cc2ccccc2)o1 | -56.2%
35 | Cc1cc(C)c2[nH]c(=O)c(CN(Cc3cccs3)C(=S)NCc3ccco3)cc2c1 | -15.7%
36 | Cc1nn2c(=O)cc(CSc3ccccc3NC(=O)c3ccccc3F)nc2s1 | -3.29%
37 | O=C(O)c1ccc(Cl)c(NC(=S)NC(=O)c2cccc(COc3ccccc3)c2)c1 | 30.4%
38 | Cc1oc2ccc(O)c(CN3CCOCC3)c2c1C(=O)c1ccc(Cl)cc1 | -41%
39 | Cc1ccc(C(=O)Nc2nnc(S(=O)(=O)N3CCC(C)CC3)s2)cc1 | 21.8%
40 | Cc1ccc(N=Nc2c(N)n[nH]c2N)cc1 | 24.5%
41 | Cc1cc(C)cc(-n2ncc3c2CCCC3NC(=O)C2(C(N)=O)CC2)c1 (stereo not drawn) | 13.7%
42 | CC(C)n1c(SCc2cc(=O)[nH]c3ccccc23)nc2c1c(=O)n(C)c(=O)n2C | -7.13%
43 | COc1ccc(N2CCN(C3CCCN(Cc4ccc(F)cc4)C3)CC2)cc1 (stereo not drawn) | -32.8%
44 | O=C(COc1ncnc2cc([N+](=O)[O-])ccc12)NC(=O)NC1CCCCC1 | -56.5%
45 | CCN(c1ccccc1)S(=O)(=O)c1cccc(C(=O)NCC(c2cccs2)N2CCOCC2)c1 (stereo not drawn) | -18.7%
